Reference: PubChem BioAssay (EPA / NIEHS)
Records with an inconclusive call do not appear. Where a structure was tested more than once in an assay, its records may differ in their call. Active and inactive are the calls of the source. How the source made its calls, unless noted: active means hit-call score of the fitted dose curve at least 0.9, where 1 is the maximum; inactive means score below 0.9.

Experiments:
[1] = molecular target: human RAR-related Orphan Receptor gamma (RORg), RORC (gene 6097) (UniProt P51449); experiment: ATG_RORg_TRANS: Attagene TRANS-FACTORIAL HepG2 Assay for human RAR-related Orphan Receptor gamma (RORg) (AID 2283011; active means hit-call score of the fitted dose curve at least 0.9, where 1 is the maximum)
human RAR-related Orphan Receptor gamma (RORg), RORC (gene 6097), sequence (P51449 whole entry, looked up, the tested form may be a part): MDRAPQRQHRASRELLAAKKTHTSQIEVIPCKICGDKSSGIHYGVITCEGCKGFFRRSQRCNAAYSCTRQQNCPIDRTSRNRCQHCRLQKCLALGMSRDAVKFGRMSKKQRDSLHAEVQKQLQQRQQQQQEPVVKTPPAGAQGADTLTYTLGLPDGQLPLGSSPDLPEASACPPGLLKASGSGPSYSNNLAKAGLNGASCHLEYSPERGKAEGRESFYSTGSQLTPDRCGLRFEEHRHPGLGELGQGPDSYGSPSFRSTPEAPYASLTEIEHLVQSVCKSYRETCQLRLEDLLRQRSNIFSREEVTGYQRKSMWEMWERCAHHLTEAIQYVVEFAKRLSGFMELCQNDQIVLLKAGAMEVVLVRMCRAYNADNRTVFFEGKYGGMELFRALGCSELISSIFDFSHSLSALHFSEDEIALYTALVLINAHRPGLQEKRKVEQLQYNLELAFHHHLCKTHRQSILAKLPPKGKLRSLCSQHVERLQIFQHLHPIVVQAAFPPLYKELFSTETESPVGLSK
Method in brief: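 Reporter transcripts from a transfected RORg-GAL4 chimera in HepG2 cells were quantified 24 h after dosing by RT-PCR, 6-FAM labelling, HpaI digestion and capillary electrophoresis; increases over DMSO baseline were fitted.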

[2] = molecular target: human Retinoid X Receptor beta (RXRb), RXRB (gene 6257) (UniProt P28702); experiment: ATG_RXRb_TRANS: Attagene TRANS-FACTORIAL HepG2 Assay for human Retinoid X Receptor beta (RXRb) (AID 2283013; active means hit-call score of the fitted dose curve at least 0.9, where 1 is the maximum)
human Retinoid X Receptor beta (RXRb), RXRB (gene 6257), sequence (P28702 whole entry, looked up, the tested form may be a part): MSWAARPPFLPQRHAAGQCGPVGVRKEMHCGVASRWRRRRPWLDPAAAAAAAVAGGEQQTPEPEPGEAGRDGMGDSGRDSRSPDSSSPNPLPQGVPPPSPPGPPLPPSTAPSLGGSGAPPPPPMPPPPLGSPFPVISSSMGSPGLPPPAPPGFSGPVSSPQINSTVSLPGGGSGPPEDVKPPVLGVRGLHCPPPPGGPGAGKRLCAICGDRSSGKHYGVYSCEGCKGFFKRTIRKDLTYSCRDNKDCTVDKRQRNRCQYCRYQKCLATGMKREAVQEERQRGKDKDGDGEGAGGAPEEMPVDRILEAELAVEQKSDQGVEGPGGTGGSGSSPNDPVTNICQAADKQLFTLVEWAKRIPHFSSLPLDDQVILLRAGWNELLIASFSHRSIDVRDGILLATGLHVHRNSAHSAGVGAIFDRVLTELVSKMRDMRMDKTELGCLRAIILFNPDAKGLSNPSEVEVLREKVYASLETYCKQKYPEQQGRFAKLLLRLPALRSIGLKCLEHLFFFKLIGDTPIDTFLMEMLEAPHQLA
Method in brief: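 Read-out: reporter mRNA induction via RT-PCR plus capillary electrophoresis fluorescence, analysed as signal increase relative to DMSO. Cells were human HepG2, transiently transfected with GAL4-UAS reporter constructs and chimeric receptor-Gal4 fusions, dosed for 24 h.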

[3] = read-out: Interleukin-1 alpha (IL1a), IL1A (gene 3552); experiment: BSK_BE3C_IL1a: BioMAP Diversity Plus: BE3C Assay for Interleukin-1 alpha (IL1a) Biomarker Activity (AID 2283016); settings: primary human bronchial epithelial cells; actives raise or lower the signal
Method in brief: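 ELISA read-out of IL-1a from human lung bronchial epithelial primary cells, 24 h post-dose. Gain or loss of signal fitted relative to DMSO negative control.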

[4] = read-out: Monocyte Chemoattractant Protein-1 (MCP1), CCL2 (gene 6347); experiment: BSK_3C_MCP1: BioMAP Diversity Plus: 3C Assay for Monocyte Chemoattractant Protein-1 (MCP1) Biomarker Activity (AID 2283017); settings: primary human endothelial cells (HUVEC); actives raise or lower the signal
Method in brief: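 MCP-1 was measured by ELISA 24 h after dosing in primary HUVEC 3C cultures and fitted in both directions relative to DMSO; cytotoxicity was checked by SRB total-protein staining in parallel wells.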

[5] = read-out: Monocyte Chemoattractant Protein-1 (MCP1), CCL2 (gene 6347); experiment: BSK_4H_MCP1: BioMAP Diversity Plus: 4H Assay for Monocyte Chemoattractant Protein-1 (MCP1) Biomarker Activity (AID 2283018); settings: primary human endothelial cells (HUVEC); actives raise or lower the signal
Method in brief: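 HUVEC primary cells, 24 h post-dose, MCP-1 by ELISA. Gain or loss of signal fitted bidirectionally vs DMSO baseline. Cytotoxicity: SRB stain (0.1% after 10% TCA fixation), read 560 nm, parallel cultures.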

[6] = read-out: Human Leukocyte Antigen - DR isotype (HLADR), HLA-DRA (gene 3122); experiment: BSK_3C_HLADR: BioMAP Diversity Plus: 3C Assay for Human Leukocyte Antigen - DR isotype (HLADR) Biomarker Activity (AID 2283019); settings: primary human endothelial cells (HUVEC); actives raise or lower the signal
Method in brief: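 Bidirectional fitting against DMSO was applied to the HLA-DR ELISA signal from human umbilical vein endothelial cells, 24 h post-dose. Cytotoxicity came from parallel SRB total-protein staining; 3C proliferation was counted by SRB at 48 h.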

[7] = molecular target: Retinoic acid receptor RXR-alpha (Homo sapiens) (UniProt P19793); experiment: ATG_RXRa_TRANS: Attagene TRANS-FACTORIAL HepG2 Assay for human Retinoid X Receptor alpha (RXRa) (AID 2283012; active means hit-call score of the fitted dose curve at least 0.9, where 1 is the maximum)
Retinoic acid receptor RXR-alpha (Homo sapiens), sequence (P19793 whole entry, looked up, the tested form may be a part): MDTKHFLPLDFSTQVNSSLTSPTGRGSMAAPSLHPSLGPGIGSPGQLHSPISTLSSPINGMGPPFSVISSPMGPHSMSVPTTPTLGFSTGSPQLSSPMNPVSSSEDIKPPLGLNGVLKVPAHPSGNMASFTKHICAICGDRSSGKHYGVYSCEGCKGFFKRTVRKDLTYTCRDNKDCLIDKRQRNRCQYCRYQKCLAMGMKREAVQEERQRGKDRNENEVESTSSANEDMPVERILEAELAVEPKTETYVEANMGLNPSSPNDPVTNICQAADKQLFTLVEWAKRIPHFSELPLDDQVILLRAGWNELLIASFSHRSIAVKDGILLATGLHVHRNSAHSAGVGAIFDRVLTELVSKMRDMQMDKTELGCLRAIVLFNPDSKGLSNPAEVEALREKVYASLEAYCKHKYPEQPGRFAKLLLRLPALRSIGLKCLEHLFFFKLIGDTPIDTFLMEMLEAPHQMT
Method in brief: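 Read-out: fluorescent reporter-transcript fragments quantified by capillary electrophoresis after RT-PCR. Transiently transfected HepG2 cells carrying GAL4-UAS reporters and NR-GAL4 chimeras were exposed to chemical for 24 h; activity scored as increase over DMSO.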

[8] = molecular target: human Thyroid Receptor alpha (THRa1), THRA (gene 7067) (UniProt P10827); experiment: ATG_THRa1_TRANS: Attagene TRANS-FACTORIAL HepG2 Assay for human Thyroid Receptor alpha (THRa1) (AID 2283014; active means hit-call score of the fitted dose curve at least 0.9, where 1 is the maximum)
human Thyroid Receptor alpha (THRa1), THRA (gene 7067), sequence (P10827 whole entry, looked up, the tested form may be a part): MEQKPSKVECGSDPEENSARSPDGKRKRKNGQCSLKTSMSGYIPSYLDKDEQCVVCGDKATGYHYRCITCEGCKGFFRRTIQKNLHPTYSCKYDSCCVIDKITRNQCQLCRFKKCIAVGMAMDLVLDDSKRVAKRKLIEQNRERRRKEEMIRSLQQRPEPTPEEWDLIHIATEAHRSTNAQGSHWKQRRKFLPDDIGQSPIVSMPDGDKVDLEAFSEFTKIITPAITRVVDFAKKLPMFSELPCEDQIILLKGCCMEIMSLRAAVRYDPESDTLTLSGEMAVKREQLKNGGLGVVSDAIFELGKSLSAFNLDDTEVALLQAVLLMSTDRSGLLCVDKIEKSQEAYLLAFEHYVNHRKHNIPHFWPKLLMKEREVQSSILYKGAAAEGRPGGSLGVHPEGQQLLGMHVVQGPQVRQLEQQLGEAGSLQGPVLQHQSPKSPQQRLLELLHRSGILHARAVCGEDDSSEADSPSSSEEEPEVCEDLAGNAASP
Method in brief: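 Transcripts from GAL4-UAS-driven reporters, measured after 24 h compound exposure by RT-PCR plus capillary electrophoresis of 6-FAM-labeled fragments, were fitted for gain of signal relative to DMSO. Cells: transiently transfected HepG2 expressing NR-Gal4 chimeras.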

[9] = read-out: E-selectin (Homo sapiens) (UniProt P16581); experiment: BSK_3C_Eselectin: BioMAP Diversity Plus: 3C Assay for Eselectin Biomarker Activity (AID 2283015); settings: primary human endothelial cells (HUVEC); actives raise or lower the signal
Method in brief: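 E-selectin ELISA readout, fitted bidirectionally relative to DMSO, taken 24 h post-dosing in HUVEC cultures of the 3C system. Overt cytotoxicity tracked with sulforhodamine B staining of parallel wells.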

Measured: AC50

E-selectin (Homo sapiens), sequence (P16581 whole entry, looked up): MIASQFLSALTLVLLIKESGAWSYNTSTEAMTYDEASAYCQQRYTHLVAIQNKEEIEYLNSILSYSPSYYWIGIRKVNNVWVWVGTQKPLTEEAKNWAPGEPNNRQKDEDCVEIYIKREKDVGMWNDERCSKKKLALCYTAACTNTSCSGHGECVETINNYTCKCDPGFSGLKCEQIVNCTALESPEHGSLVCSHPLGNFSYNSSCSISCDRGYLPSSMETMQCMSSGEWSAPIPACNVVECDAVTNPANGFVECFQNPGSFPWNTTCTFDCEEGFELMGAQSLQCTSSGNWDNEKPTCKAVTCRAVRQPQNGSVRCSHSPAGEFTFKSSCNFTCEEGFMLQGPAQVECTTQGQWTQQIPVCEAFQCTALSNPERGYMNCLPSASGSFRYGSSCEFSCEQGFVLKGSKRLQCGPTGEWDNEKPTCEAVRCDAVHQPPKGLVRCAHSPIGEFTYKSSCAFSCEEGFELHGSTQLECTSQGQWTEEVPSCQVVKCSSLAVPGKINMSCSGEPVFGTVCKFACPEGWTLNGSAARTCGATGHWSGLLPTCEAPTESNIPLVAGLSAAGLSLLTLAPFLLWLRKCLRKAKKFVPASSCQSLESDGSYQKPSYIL

CCOC(=O)c1ccccc1C(=O)OCC
inactive: [1] | [2] | [3] | [4] | [5] | [6]

CCCCC(CC)COC(=O)c1c(Br)c(Br)c(Br)c(Br)c1C(=O)OCC(CC)CCCC (stereo not given)
inactive: [1] | [7] | [8] | [9] | [3] | [4] | [5] | [6]

CCCCN(CC)C(=O)SCCC
inactive: [1]
active: [2] 59.1 µM

O=C(O)C(Cl)Cl
inactive: [1] | [7] | [8] | [3] | [4] | [5] | [6]

O=P1(N(CCCl)CCCl)NCCCO1 (stereo not given)
inactive: [1] | [3] | [4] | [5] | [6]

CCOP(=S)(OCC)SCn1nnc2ccccc2c1=O
inactive: [1] | [7] | [8] | [3] | [4] | [5]
active: [9] 20 µM | [6] 33.7 µM

OCC1CO1 (stereo not given)
inactive: [1] | [8] | [9] | [3] | [4] | [5] | [6]

CCCCOCCOP(=O)(OCCOCCCC)OCCOCCCC
active: [2] 24.8 µM | [4] 3.97 µM | [6] 12.8 µM
inactive: [1] | [2] | [3] | [5]

CC(C)Nc1ccc(Nc2ccccc2)cc1
inactive: [1] | [7] | [2] | [8]
active: [3] 6.48 µM | [4] 9.95 µM | [5] 6.18 µM | [6] 4.45 µM

CC(O)C#N (stereo not given)
inactive: [1] | [7] | [8]

CCOP(=S)(OCC)SCSc1ccc(Cl)cc1
inactive: [7] | [8] | [9] | [4]
active: [2] 13.5 µM | [3] 0.212 µM | [5] 8.96 µM | [6] 27.5 µM

CC(Cl)(Cl)C(=O)O
inactive: [1] | [7] | [8] | [9] | [3] | [4] | [5] | [6]

COP(N)(=S)OC
inactive: [1] | [7] | [2] | [9] | [3] | [4] | [5] | [6]
